According to the supplement of paper PMC11732987, “Enantioselective OTUD7B fragment discovery through chemoproteomics screening and high-throughput optimisation” (Communications Chemistry, 2025):

Key:
Assay in all cases: log2 ratio of Biotin-Ahx-Ub-VS probe labelling (fragment/DMSO); higher = less target engagement (more negative = stronger competition), active = hit call of the paper (q ≤ 0.05, log2 ratio ≤ -1)
Conditions in all cases: compound concentration: 200 uM; treatment time: 3 h
USP16 = USP16 (UniProt Q9Y5T5)
How it was run: (§1)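 Labelled DUBs from HEK293T lysate were NeutrAvidin-enriched, digested with LysC and trypsin, and run by diaPASEF LC-MS/MS. Before that, each 495 µg sample in Tris/CHAPS/IGEPAL buffer with protease inhibitors was treated in triplicate with fragment at 200 µM or vehicle for 3 h, then with Biotin-Ahx-Ub-VS at 0.5 µM final for 1 h. Values are average log2 ratios of fragment over vehicle by unpaired t-test, based on global-median-normalised Spectronaut label-free quantities from proteins with ≥2 unique peptides.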

USP19 = molecular target: T1, USP19 (UniProt O94966)
T1 sequence (whole entry): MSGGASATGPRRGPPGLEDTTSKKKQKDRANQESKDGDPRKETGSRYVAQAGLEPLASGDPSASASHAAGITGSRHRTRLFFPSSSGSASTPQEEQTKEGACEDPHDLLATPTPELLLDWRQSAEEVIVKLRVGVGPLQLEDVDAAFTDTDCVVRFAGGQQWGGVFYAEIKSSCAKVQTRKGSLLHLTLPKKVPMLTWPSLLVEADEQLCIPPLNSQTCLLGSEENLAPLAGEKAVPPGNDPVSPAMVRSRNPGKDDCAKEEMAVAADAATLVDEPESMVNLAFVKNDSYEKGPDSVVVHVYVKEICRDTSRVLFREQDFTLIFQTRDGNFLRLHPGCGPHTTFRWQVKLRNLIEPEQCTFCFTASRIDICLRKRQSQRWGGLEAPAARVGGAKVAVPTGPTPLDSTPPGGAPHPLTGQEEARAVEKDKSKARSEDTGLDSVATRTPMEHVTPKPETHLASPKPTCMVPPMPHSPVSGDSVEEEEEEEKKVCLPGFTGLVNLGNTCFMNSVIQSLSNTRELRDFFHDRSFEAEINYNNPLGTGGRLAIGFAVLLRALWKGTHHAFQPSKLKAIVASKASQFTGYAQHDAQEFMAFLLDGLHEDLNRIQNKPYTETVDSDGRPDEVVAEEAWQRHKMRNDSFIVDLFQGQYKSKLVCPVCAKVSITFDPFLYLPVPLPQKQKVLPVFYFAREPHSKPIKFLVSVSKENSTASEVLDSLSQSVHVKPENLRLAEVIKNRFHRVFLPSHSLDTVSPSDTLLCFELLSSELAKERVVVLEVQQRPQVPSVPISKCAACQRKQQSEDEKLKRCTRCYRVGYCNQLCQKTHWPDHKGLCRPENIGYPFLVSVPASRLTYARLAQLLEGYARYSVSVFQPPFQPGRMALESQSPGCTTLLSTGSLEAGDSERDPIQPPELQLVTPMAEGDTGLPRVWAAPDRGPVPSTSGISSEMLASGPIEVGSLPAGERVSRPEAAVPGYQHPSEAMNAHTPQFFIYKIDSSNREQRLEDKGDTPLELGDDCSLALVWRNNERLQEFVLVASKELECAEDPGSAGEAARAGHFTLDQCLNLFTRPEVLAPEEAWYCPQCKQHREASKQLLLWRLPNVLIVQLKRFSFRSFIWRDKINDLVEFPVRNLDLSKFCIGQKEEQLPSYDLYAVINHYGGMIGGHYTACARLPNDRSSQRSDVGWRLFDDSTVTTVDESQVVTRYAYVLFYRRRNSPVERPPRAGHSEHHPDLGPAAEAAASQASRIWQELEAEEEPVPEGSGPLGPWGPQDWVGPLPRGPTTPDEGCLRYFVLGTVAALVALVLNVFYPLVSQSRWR
How it was run: as §1

USP24 = USP24 (UniProt Q9UPU5)
How it was run: as §1

USP25 = molecular target: T2, USP25 (UniProt Q9UHP3)
T2 sequence (whole entry): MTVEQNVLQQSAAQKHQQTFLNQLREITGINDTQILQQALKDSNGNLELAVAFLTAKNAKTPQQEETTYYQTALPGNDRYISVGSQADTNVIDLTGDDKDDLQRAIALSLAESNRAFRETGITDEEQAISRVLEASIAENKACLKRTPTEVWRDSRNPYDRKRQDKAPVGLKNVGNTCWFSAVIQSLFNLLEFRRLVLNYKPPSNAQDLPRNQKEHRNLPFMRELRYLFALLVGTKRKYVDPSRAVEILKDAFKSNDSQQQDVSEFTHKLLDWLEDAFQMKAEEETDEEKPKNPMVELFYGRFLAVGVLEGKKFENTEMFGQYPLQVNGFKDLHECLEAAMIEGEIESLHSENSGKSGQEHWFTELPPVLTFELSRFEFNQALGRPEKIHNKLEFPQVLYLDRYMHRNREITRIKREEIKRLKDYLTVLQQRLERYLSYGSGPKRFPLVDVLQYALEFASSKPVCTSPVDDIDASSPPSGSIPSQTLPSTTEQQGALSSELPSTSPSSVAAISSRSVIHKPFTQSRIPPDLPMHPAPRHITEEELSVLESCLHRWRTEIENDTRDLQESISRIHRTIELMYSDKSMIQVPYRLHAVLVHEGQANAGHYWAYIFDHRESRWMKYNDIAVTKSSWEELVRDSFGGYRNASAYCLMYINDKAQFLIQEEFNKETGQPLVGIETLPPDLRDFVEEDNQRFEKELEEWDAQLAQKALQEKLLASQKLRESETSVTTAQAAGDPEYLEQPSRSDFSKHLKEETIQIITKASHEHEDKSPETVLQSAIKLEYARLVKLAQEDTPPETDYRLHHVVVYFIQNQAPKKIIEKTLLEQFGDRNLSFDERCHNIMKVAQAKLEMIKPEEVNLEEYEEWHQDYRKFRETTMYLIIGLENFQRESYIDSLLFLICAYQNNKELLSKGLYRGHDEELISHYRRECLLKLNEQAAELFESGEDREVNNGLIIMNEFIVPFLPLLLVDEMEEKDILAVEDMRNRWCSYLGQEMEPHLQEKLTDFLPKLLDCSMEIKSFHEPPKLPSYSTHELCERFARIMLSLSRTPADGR
How it was run: as §1

USP28 = molecular target: T3, USP28 (UniProt Q96RU2)
T3 sequence (whole entry): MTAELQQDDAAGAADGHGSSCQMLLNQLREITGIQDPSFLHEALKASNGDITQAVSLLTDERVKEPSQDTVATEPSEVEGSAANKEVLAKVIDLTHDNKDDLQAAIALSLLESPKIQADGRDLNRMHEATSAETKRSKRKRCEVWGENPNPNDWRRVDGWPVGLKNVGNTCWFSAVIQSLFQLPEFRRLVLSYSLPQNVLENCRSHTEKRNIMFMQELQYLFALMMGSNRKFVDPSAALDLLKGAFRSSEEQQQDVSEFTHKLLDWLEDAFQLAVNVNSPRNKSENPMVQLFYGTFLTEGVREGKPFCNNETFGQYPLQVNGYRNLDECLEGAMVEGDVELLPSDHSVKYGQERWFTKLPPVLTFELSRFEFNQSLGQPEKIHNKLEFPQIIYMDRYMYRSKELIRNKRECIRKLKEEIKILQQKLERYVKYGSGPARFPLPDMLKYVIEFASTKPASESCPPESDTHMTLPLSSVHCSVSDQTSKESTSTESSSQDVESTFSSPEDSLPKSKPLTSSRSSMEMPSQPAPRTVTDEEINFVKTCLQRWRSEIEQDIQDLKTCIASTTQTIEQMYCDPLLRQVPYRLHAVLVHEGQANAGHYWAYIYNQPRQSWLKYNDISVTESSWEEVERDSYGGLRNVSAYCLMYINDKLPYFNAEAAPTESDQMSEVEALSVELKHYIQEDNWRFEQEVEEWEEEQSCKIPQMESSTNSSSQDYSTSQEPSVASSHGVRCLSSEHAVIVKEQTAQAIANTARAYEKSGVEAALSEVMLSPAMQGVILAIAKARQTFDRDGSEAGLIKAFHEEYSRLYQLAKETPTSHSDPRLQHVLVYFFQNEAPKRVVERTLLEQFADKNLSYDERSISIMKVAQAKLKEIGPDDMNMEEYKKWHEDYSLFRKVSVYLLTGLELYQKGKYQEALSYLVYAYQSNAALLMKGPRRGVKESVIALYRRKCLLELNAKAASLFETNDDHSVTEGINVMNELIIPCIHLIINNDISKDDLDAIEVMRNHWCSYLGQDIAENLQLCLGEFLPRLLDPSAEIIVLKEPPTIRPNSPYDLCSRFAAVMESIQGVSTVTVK
How it was run: as §1

Measured: log2 ratio of Biotin-Ahx-Ub-VS probe labelling

Chain of USP16 (Q9Y5T5 whole entry, looked up, the tested form may be a part): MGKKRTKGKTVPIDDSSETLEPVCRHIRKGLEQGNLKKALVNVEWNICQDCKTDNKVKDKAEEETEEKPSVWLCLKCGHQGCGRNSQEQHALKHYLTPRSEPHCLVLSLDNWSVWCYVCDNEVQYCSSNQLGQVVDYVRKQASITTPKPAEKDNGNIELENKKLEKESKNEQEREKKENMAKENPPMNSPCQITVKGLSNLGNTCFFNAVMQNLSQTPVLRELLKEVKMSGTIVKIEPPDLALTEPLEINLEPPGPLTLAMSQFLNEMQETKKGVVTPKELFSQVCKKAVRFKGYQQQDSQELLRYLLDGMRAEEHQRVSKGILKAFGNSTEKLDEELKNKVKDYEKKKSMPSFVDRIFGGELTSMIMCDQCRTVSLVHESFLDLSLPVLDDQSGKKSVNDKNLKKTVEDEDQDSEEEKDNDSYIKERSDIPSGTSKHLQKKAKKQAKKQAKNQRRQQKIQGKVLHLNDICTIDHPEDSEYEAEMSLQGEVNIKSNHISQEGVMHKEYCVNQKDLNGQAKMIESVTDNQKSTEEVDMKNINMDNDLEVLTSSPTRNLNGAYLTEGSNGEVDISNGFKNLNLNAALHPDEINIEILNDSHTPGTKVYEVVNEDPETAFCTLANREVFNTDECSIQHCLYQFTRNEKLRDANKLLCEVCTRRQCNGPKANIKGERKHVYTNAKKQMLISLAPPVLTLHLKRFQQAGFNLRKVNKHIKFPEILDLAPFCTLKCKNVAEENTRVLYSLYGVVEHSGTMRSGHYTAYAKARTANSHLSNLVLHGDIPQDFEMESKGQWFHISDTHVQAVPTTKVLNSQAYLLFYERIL
Chain of USP24 (Q9UPU5 whole entry): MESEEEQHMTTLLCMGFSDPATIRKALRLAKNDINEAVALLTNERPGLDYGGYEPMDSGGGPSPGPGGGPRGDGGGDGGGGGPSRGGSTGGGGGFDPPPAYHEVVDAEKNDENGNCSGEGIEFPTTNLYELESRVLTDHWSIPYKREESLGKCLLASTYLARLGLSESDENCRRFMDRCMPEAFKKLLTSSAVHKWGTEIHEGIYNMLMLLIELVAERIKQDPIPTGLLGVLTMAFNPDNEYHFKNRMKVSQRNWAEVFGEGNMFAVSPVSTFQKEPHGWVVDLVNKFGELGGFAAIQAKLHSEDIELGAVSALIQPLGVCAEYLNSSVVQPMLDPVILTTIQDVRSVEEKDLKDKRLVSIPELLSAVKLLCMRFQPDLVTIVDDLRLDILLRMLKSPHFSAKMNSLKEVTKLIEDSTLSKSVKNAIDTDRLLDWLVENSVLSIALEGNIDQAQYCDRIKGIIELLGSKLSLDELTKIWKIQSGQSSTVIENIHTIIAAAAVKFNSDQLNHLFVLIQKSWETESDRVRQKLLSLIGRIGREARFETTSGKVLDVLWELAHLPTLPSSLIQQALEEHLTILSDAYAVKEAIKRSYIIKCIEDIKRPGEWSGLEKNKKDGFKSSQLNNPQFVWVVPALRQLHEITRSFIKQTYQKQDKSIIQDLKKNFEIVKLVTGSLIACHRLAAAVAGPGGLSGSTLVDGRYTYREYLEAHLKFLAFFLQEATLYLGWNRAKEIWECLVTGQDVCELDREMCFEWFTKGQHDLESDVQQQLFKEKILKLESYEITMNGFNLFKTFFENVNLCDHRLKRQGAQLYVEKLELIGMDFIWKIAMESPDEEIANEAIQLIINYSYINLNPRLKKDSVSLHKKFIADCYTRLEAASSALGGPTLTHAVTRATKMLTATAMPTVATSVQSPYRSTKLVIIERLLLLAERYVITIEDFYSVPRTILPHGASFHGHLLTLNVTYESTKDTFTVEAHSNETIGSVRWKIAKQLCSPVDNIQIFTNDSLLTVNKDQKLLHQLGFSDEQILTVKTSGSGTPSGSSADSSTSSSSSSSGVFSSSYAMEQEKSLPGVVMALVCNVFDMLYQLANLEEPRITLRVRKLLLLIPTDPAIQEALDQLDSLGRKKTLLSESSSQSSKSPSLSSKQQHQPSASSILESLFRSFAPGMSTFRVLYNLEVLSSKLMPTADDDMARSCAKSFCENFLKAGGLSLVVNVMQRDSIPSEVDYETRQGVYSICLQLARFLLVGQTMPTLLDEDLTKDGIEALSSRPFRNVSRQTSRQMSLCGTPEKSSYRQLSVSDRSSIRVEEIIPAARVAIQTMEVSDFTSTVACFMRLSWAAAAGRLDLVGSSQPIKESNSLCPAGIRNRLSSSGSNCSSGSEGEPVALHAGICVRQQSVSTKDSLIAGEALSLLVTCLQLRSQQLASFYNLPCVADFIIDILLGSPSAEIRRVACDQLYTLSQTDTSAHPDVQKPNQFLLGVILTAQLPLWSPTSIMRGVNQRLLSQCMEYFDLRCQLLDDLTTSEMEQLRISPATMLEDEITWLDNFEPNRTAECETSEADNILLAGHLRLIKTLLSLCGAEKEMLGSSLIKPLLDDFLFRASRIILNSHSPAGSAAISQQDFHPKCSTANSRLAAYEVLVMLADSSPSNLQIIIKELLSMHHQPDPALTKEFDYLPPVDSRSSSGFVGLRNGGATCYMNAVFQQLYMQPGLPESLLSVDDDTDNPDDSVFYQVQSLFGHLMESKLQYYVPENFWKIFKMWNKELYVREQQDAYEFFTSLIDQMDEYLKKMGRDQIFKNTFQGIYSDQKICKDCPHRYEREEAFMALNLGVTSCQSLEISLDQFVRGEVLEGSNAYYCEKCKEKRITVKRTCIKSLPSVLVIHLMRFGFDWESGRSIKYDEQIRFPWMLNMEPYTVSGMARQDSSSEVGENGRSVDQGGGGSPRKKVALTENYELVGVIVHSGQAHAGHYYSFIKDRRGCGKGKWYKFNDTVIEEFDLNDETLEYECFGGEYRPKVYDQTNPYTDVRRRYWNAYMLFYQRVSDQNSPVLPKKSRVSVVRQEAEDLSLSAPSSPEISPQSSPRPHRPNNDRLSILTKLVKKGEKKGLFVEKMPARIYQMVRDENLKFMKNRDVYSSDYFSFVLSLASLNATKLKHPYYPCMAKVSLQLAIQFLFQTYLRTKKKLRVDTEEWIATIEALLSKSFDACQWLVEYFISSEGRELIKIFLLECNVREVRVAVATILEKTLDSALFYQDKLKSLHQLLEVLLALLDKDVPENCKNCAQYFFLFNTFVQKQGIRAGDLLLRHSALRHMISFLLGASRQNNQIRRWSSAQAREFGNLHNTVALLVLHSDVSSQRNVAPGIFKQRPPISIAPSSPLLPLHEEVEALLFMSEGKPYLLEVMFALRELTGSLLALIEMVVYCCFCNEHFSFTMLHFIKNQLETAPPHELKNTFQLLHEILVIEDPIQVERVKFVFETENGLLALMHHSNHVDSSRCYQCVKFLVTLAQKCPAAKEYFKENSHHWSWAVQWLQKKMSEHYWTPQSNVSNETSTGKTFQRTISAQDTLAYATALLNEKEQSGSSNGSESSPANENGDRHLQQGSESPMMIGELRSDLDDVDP

O=C(CCl)NCCc1ccc2c(c1)OCCO2
inactive: USP16 0.248 | USP19 -0.254 | USP24 -0.665 | USP25 -0.794 | USP28 -0.745
